Screening data as filed in PubChem.
TRPM1 prom inh – reduces MITF-dependent TRPM1 promoter luciferase signal; SK-MEL-5 TRPM1 promoter luciferase, 24 h; inhibition, % at 12.5 µM; 330,000 tested, 0.83% active;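 active means mean inhibition across replicates of 60% or more, whatever share of single replicates reaches that level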
ABHD5-PLIN5 inh – inhibitors of human ABHD5-perilipin-5 interaction; Split G. princeps luciferase complementation, luminescence, 4 h; 360,000 tested, 0.78% active; inhibition, % at 4 µM; AID 602281;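 active means inhibition above the mean inhibition across every tested compound plus 3 SD, cut at about 22% in these data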;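 further: 0% = DMSO only wells and the 100% control is not disclosed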
HIF-2a block – inhibitors of HIF-2a; AID 624352; inhibition, % at 18.8 µM; 786-0 RCC cells HIF-2a reporter, luciferase luminescence, overnight; 360,000 tested, 0.72% active;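 active means inhibition of the luminescence signal of 40% or more relative to plate controls, in a single-dose primary screen at 18.75 µM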
KKLEB tox – counter-screen for CF NF-kB inhibitors: cytotoxicity; KKLEB CF airway cells viability, ATPlite luminescence, overnight; stronger effect = lower value; cells stimulated with P. aeruginosa culture filtrate; activity change (cytotoxicity), % at 5 µM; 360,000 tested, 0.36% active; AID 602141;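 active means corrected activity change at or below -50% at 5 µM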
Peg3 prom inh – Peg3 promoter activity inhibition; HeLa PEG-Prom luciferase reporter, luminescence, overnight; inhibition, % at 20 µM; 360,000 tested, 1.7% active; AID 588405;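 active means inhibition of at least 50% at 20 µM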
CF NFkB inh – inhibitors of cystic fibrosis induced NF-kB. 360,000 tested, 0.86% active. inhibition, % at 5 µM. KKLEB NF-kB-GFP reporter, PAF-induced, GFP fluorescence overnight;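 active means at least 50% inhibition at 5 µM, scaled per plate between neutral and stimulator controls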;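 further: PAF is a Pseudomonas aeruginosa culture filtrate used as stimulus; plate controls were PAF-stimulated DMSO wells for no effect and unstimulated DMSO wells for full effect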
CF NFkB inh conf – confirmation of cystic fibrosis induced NF-kB inhibitors. shares compounds with CF NFkB inh. KKLEB CF airway cells, PAF-induced NF-kB-GFP fluorescence, overnight. inhibition, % at 5 µM. 1,300 tested, 64% active; in the data active means inhibition above about 40%;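 further: stimulus PAF is a Pseudomonas aeruginosa filtrate and not platelet activating factor; plate controls were DMSO wells with stimulus for no effect and unstimulated DMSO wells for full effect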
An asterisk follows results filed as active; i = inactive; x = not tested or not shown. This is a sample that favours compounds with a hit; in the whole collection about 3% have one here.

SMILES	TRPM1 prom inh	ABHD5-PLIN5 inh	HIF-2a block	KKLEB tox	Peg3 prom inh	CF NFkB inh	CF NFkB inh conf
Cc1ccc(C(C(=O)NCc2ccccc2)N(Cc2cccs2)C(=O)c2ccc3c(c2)OCCO3)cc1 (stereo not given)	8	5	12	-16	63*	91*	105*
Oc1ccc(/C=N/Nc2ccnc3cc(Cl)ccc23)c(O)c1	2	6	-227	21	28	-47	x
C[C@H](CO)N1C[C@H](C)[C@H](CN(C)C(=O)Nc2ccc(-c3cccs3)cc2)OCc2cnnn2CCCC1=O	x	-3	-39	8	-4	-5	x
O=C(Nc1ccccc1)c1cc2ccccc2c(=O)s1	-75	13	-184	-9	-270	62*	68*
Cc1cccc2sc(NC(=O)[C@@H]3CCCN3C(=O)c3cccs3)nc12	10	-3	14	7	-4	-13	x
COc1ccc(OC)c(-c2cc(C(=O)Nc3ccccc3C(N)=O)c3ccccc3n2)c1	x	7	13	-19	54*	80*	24
CC1CC(C)CN(C(=O)Cn2nnc(-c3ccc(Br)cc3)n2)C1 (stereo not given)	8	0	5	12	12	2	x
COc1ccc(-c2nc(N3CCOCC3)nc3n[nH]c(N)c23)cc1	24	7	29	-26	22	69*	56*
CC(=O)C1(O)CCC2C3CC(C)C4=CC(=O)CCC4(C)C3CCC21C (stereo not given)	x	-2	11	16	-1	48	x
CN(C(=O)COC(=O)c1ccccc1NCc1ccco1)c1c(N)n(Cc2ccccc2)c(=O)[nH]c1=O	-2	-1	-2	4	15	-12	x
COc1ccc(NC(=O)Cn2nnc(C(=O)NCc3ccc(C)cc3)c2N)cc1Cl	-8	-1	1	-37	7	58*	10
Cc1nc(SC(C(N)=O)c2ccccc2)c(C#N)c(C)c1C (stereo not given)	x	-1	-63	17	-50	-18	x
Cc1ccc(NC(=O)Nc2nnc(-c3ccncc3)s2)cc1C	-8	-4	-152	-30	-139	90*	77*
CCCOc1ccc(C(=O)OCCN(CC)CC)cc1N	6	8	-15	4	5	75*	16
CCCCC(=O)/C=C/n1c(=S)oc2ccccc21	12	16	-43	-36	101*	90*	-143
COc1ccc(-c2cc(=O)oc3cc(OC(=O)C4CCCCC4)ccc23)cc1	0	0	-7	0	-13	74*	84*
CCCCN(C(=O)c1ccc(N2CCCC2=O)cc1)c1c(N)n(Cc2ccccc2)c(=O)[nH]c1=O	4	3	18	8	-23	58*	36
ON=C1c2ccccc2-c2cc(Br)ccc21	-6	-2	-53	-6	-39	78*	73*
CCOc1ccccc1N1CCN(C(=O)c2cc(-c3cc(OC)ccc3OC)nc3ccccc23)CC1	-5	6	12	-6	44	65*	63*
Cc1ccc(S(=O)(=O)Nc2cccc3ncccc23)s1	100*	-1	80*	5	103*	83*	109*
O=C(NCc1ccco1)c1cc(-c2cccs2)nc2ccccc12	-2	9	-17	-17	18	-2	x
COc1ccc2nc(Nc3nc(CSc4nc5ccccc5[nH]4)cc(=O)[nH]3)nc(C)c2c1	48	4	-17	-46	98*	103*	101*
O=C(Nc1ccc2c(c1)OCCO2)c1cc(-c2ccccn2)nc2ccc(Br)cc12	10	-1	7	-32	9	62*	56*
O=[N+]([O-])c1c(NCCCO)cc(N2CCCCCC2)c2nonc12	-4	-7	10	4	22	-9	x
Cc1cc(NS(=O)(=O)c2ccc(NC(=O)COc3ccc(Cl)c(C)c3)cc2)no1	8	-10	13	4	5	3	x
SMILES	TRPM1 prom inh	ABHD5-PLIN5 inh	HIF-2a block	KKLEB tox	Peg3 prom inh	CF NFkB inh	CF NFkB inh conf
CCCCN1C(=N)N([C@@H](CCC)CN2CCC[C@H]2CN2C(N)=NC[C@@H]2Cc2ccccc2)C[C@H]1Cc1ccccc1	-4	-3	8	-1	21	-14	x
Cc1ccc(S(=O)(=O)c2c(C(=O)c3ccccc3)cnc3cc4c(cc23)OCCO4)cc1	-3	-1	8	-44	26	51*	-35
CC(C)Cc1nc2oc3c(NCC(C)O)ncnc3c2c2c1CCCC2 (stereo not given)	13	2	9	-35	14	31	x
Nc1nc(-c2ccccc2)nc(-c2ccccc2O)n1	6	5	-195	-14	1	57*	-38
O=c1cc(CSc2nc(NCc3ccc(Cl)cc3)c3ccccc3n2)nc2ccc(Cl)cn12	-3	1	23	2	14	-3	x
Cc1ccnc(NC(=O)CCCOc2cc(=O)n(C)c3ccccc23)c1	5	0	i	9	92*	71*	76*
CCn1c(=O)c2c(cnn2C)c2ccccc21	-11	2	17	-15	4	72*	78*
Cc1ccc(CN(C(=O)c2csnn2)C(C(=O)NC2CCCC2)c2cccnc2)cc1 (stereo not given)	-7	-6	8	1	14	-4	x
Cc1ccc2nc(C(F)(F)F)c(C#N)c(N)c2c1	26	4	-31	-12	101*	83*	100*
Cc1cccn2c(=O)c3cc(C(=O)NCc4ccco4)c(=N)n(CCc4ccccc4)c3nc12	-16	16	11	-11	13	-71	x
COc1ccc(C(CCN2CCOCC2)c2c(OC)cc(OC)c3c(C)cc(=O)oc23)cc1 (stereo not given)	0	-2	-2	-9	3	19	x
COc1ccccc1-c1nc(C(=O)NCC2CCCO2)cc2c1[nH]c1ccccc12 (stereo not given)	x	-6	20	8	25	-18	x
COc1ccc(CCNC(=O)Nc2ccc3c(c2)c(=O)n(C)n3CC=C(C)C)cc1OC	x	0	-4	-2	-2	-27	x
Cc1c(N=C2N=C(NC(=O)Nc3ccc(Cl)cc3)c3ccccc32)c(=O)n(-c2ccccc2)n1C	45	-8	1	-41	19	51*	18
COc1ccc(C2Nc3ccccc3C(=O)N2O)cc1CN1CCOCC1 (stereo not given)	-2	2	15	-2	-1	0	x
COc1cccc(CNC(=O)CN2CCC(c3nc4ccc(C)cc4[nH]3)CC2)c1	-1	3	19	-13	5	56*	10
Cc1ccc(C(=O)Nc2cccc(C(F)(F)F)c2)cc1NC(=O)c1ccno1	-13	2	-15	-4	27	60*	71*
CCc1cc(-c2[nH]ncc2-c2ccc(OC)cc2)c(O)cc1O	-1	3	31	3	55*	76*	81*
CCOC(=O)c1c(C)[nH]c(C(=O)N/N=C/c2ccc(Br)cc2)c1C	19	-9	-32	-31	-9	56*	79*
